The nature of test [1]: qHTS of pediatric cancer cell lines to identify multiple opportunities for drug repurposing: Primary screen for DAOY cells (AID 1347090). Also: series mostly up to about 46 µM; nearly all actives have a fitted effect of over 55% in size. An outline of the steps: (§1)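 Viability measured as metabolically active cells via CellTiter-Glo luminescence following 48 hours of compound exposure, 11-point dilutions in confirmatory testing. 500-1,000 cells/well plated 5 hours before dosing; controls were DMSO and 2.3 µM bortezomib.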
Background: Quantitative high-throughput screening tests each substance at several concentrations.

Test [2] is described as follows: qHTS of pediatric cancer cell lines to identify multiple opportunities for drug repurposing: Primary screen for SJ-GBM2 cells (AID 1347091). Also: potency is read from the fitted curve at half-maximal effect. An outline of the steps: as §1
Test [3] is described as follows: qHTS of pediatric cancer cell lines to identify multiple opportunities for drug repurposing: Primary screen for A673 cells (AID 1347092). Also: nearly all actives have a fitted effect of over 45% in size. Also: potency is read from the fitted curve at half-maximal effect. An outline of the steps:
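Luminescence from CellTiter-Glo, taken after 15 min at room temperature, served as the proxy for metabolically active cells following 48 h treatment. Both potency and efficacy were taken from curves fitted to the titration data.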

Test [4] can be described thus: qHTS of pediatric cancer cell lines to identify multiple opportunities for drug repurposing: Primary screen for NB-EBc1 cells (AID 1347095). Also: potency is read from the fitted curve at half-maximal effect. The method, boiled down:
(§2)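 Luminescence from CellTiter-Glo served as readout of metabolically active cells after 48 h compound exposure. Titrations: MIPE 11-point, from 0.78 nM; NPC 8-point, from 0.59 nM (final). Concentration-response curves came straight from the primary screen.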

Test [5] is described as follows: qHTS of pediatric cancer cell lines to identify multiple opportunities for drug repurposing: Primary screen for U-2 OS cells (AID 1347096). Also: nearly all actives have a fitted effect of over 50% in size. An outline of the steps: (§3)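 Viability after 48 h compound treatment at 37C, 500-1,000 cells/well, read as ATP luminescence with CellTiter-Glo. Primary screens used 11-point (MIPE, 0.78 nM-46 µM) or 8-point (NPC, 0.59 nM-46 µM) final concentrations; follow-up screens used 11-point dilutions.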

Test [6] is described as follows: qHTS of pediatric cancer cell lines to identify multiple opportunities for drug repurposing: Primary screen for SK-N-SH cells (AID 1347098). Also: nearly all actives have a fitted effect of over 65% in size. Also: potency is read from the fitted curve at half-maximal effect. The method, boiled down: (§4)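 Cells (500-1,000/well) rested 5 h, then received compounds for 48 h; metabolically active cells were measured by CellTiter-Glo luminescence. Final concentrations spanned up to 46 µM (MIPE, 11-point) or 0.59 nM-46 µM (NPC, 8-point) in primary screens, 11-point in follow-ups.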

Test [7] is described as follows: qHTS of pediatric cancer cell lines to identify multiple opportunities for drug repurposing: Primary screen for LAN-5 cells (AID 1347100). Also: potency is read from the fitted curve at half-maximal effect. An outline of the steps:
as §3

Test [8] can be described thus: qHTS of pediatric cancer cell lines to identify multiple opportunities for drug repurposing: Primary screen for MG 63 (6-TG R) cells (AID 1347105). Also: nearly all actives have a fitted effect of over 50% in size. Also: potency is read from the fitted curve at half-maximal effect. The method, boiled down:
as §2

A short description of test [9]: qHTS of pediatric cancer cell lines to identify multiple opportunities for drug repurposing: Primary screen for Rh30 cells (AID 1347107). Also: series mostly up to about 46 µM; nearly all actives have a fitted effect of over 75% in size. The method, boiled down: as §3
Test [10] in a line: qHTS of pediatric cancer cell lines to identify multiple opportunities for drug repurposing: Primary screen for SK-N-MC cells (AID 1347093). Also: potency is read from the fitted curve at half-maximal effect. An outline of the steps:
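Metabolically active cells were quantified by ATP-dependent luminescence (CellTiter-Glo, 15 min at room temperature) following 48 h treatment. Cells had been plated at 500-1,000 per well and settled for 5 h beforehand.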

The nature of test [11]: qHTS of pediatric cancer cell lines to identify multiple opportunities for drug repurposing: Primary screen for NB1643 cells (AID 1347099). Also: nearly all actives have a fitted effect of over 50% in size. Also: potency is read from the fitted curve at half-maximal effect. An outline of the steps: as §2
The nature of test [12]: qHTS of pediatric cancer cell lines to identify multiple opportunities for drug repurposing: Primary screen for OHS-50 cells (AID 1347103). Also: nearly all actives have a fitted effect of over 40% in size. Also: potency is read from the fitted curve at half-maximal effect. An outline of the steps: as §4
The nature of test [13]: qHTS of pediatric cancer cell lines to identify multiple opportunities for drug repurposing: Primary screen for control Hh wild type fibroblast cells (AID 1347106).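 Also: series mostly up to about 46 µM; a drop in luminescence marks cytotoxicity and a rise apparent proliferation; nearly all actives have a fitted effect of over 55% in size.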 The method, boiled down: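 Cells (500-1,000/well) in growth media were settled 5 h at 37 degrees C, then given compounds for 48 h. Viability was read as CellTiter-Glo luminescence. Primary runs used MIPE at 11 points (0.78 nM-46 µM) and NPC at 8 points (0.59 nM-46 µM); follow-ups used 11 points.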

A short description of test [14]: qHTS of pediatric cancer cell lines to identify multiple opportunities for drug repurposing: Primary screen for BT-37 cells (AID 1347094). Also: potency is read from the fitted curve at half-maximal effect. The method, boiled down: as §2
The nature of test [15]: qHTS of pediatric cancer cell lines to identify multiple opportunities for drug repurposing: Primary screen for Rh41 cells (AID 1347108). Also: nearly all actives have a fitted effect of over 70% in size. Also: potency is read from the fitted curve at half-maximal effect. An outline of the steps: as §2
Test [16] can be described thus: qHTS of pediatric cancer cell lines to identify multiple opportunities for drug repurposing: Primary screen for Saos-2 cells (AID 1347097). Also: nearly all actives have a fitted effect of over 40% in size. Also: potency is read from the fitted curve at half-maximal effect. An outline of the steps: as §2
Test [17] is described as follows: qHTS of pediatric cancer cell lines to identify multiple opportunities for drug repurposing: Primary screen for BT-12 cells (AID 1347101). Also: nearly all actives have a fitted effect of over 25% in size. Also: potency is read from the fitted curve at half-maximal effect. The method, boiled down: as §4
Test [18] is described as follows: qHTS of pediatric cancer cell lines to identify multiple opportunities for drug repurposing: Primary screen for Rh18 cells (AID 1347102). Also: nearly all actives have a fitted effect of over 65% in size. Also: potency is read from the fitted curve at half-maximal effect. The method, boiled down:
as §3

Test [19] in a line: qHTS of pediatric cancer cell lines to identify multiple opportunities for drug repurposing: Primary screen for RD cells (AID 1347104). Also: nearly all actives have a fitted effect of over 55% in size. Also: potency is read from the fitted curve at half-maximal effect. The method, boiled down:
as §2

Test [20] is described as follows: qHTS of pediatric cancer cell lines to identify multiple opportunities for drug repurposing: Confirmatory screen for NB1643 cells (AID 1347109). Also: nearly all actives have a fitted effect of over 45% in size. Also: potency is read from the fitted curve at half-maximal effect. The method, boiled down:
as §3

Inconclusive results are not listed. Calls of active or inactive are those of the source. Calls follow the shape of the dose curve; as a rule, active = well fitted curve in the direction sought with a large enough effect; inconclusive = small, poorly fitted or top-dose-only effect, or another doubt; inactive = no such curve, though single readings can be large; an effect the other way counts as inactive or inconclusive.

17 compounds from PubChem BioAssay (NCATS) can be followed below.

On to `Cc1ccccc1C(C(=O)NC1CCCC1)N(C(=O)Cn1cnc2ccccc21)c1cccc(F)c1` (stereo not given), for which the Potency result in test [1], in test [2], in test [3], in test [4], in test [5] and in test [6] was “inactive” each time. In addition, the Potency entry in test [7], in [8] and in [9] was “inactive” throughout.

Regarding `S=C(NCc1ccc2c(c1)OCO2)N1CCN(c2ncnc3c2oc2ccccc23)CC1`, the Potency result in test [2], in test [6], in test [8], in test [13] and in test [9] was “inactive” throughout. The Potency was 1.71 µM (active) in test [3]; 4.29 µM (active) in test [10]; 8.55 µM (active) in [11]; 30300 nM (active) in test [7]; 1980 nM (active) in [12].

For the compound `COc1ccc(-c2ccc3c(N4CCOCC4)nc(N4C[C@@H](C)O[C@@H](C)C4)nc3n2)cc1CO`, the Potency is 296 nM (active) in test [2]; 11.8 µM (active) in test [3]; 0.0935 µM (active) in test [10]; 1.37 µM (active) in test [14]; 1.48 µM (active) in [4]; 217 nM (active) in test [12]. Moreover, the Potency in [8] is 187 nM (active); in [15], 0.743 µM (active). In addition, the Potency entry in [11] and in test [9] was “inactive” each time.

Take `Cc1cccc(-c2[nH]c(C(C)(C)C)nc2-c2ccc3nccnc3c2)n1`: the Potency in test [2] was 8330 nM (active); in [3], 14.8 µM (active); in test [10] it was 10.5 µM (active); in test [14], 19.3 µM (active); in [16] it was 1.66 µM (active); in [11], 16.6 µM (active). For the same compound, the Potency in [17] is 24.3 µM (active); in test [15], 2.96 µM (active). Further, the Potency entry in [8], in test [13] and in test [9] was “inactive” in each case.

`O=C(NOC[C@H](O)CO)c1ccc(F)c(F)c1Nc1ccc(I)cc1F`: the Potency entry in test [2], in test [16], in test [18], in test [12] and in test [20] was “inactive” each time. Moreover, the Potency is 5.9 µM (active) in test [3], 0.0469 µM (active) in test [10], 0.341 µM (active) in [6] and 0.0935 µM (active) in [19].

As to `CN(C)c1ccc(C2Nc3ccc4ccccc4c3C3=C2C(=O)CC(C)(C)C3)cc1Br` (stereo not given), the Potency entry in test [1], in test [4], in test [5], in [6], in test [7] and in test [17] was “inactive” in each case. Also, the Potency result in [18], in test [13] and in test [9] was “inactive” each time. Moreover, the Potency is 7.43 µM (active) in test [10] and 20.9 µM (active) in [11].

As for `Cc1cc(C=c2sc3nc4ccccc4n3c2=O)c(C)n1-c1ccccc1`, the Potency entry in test [2], in test [3], in [10], in test [4], in test [5] and in test [6] was “inactive” throughout. Moreover, the Potency entry in test [7], in test [17], in test [19], in test [8] and in test [13] was “inactive” in each case.

On to `NC(=O)C1CCCc2c1[nH]c1ccc(Cl)cc21` (stereo not given), for which the Potency entry in [2], in [14], in test [4], in test [5], in test [7] and in test [17] was “inactive” each time. In addition, the Potency entry in test [18], in [8] and in [13] was “inactive” throughout. Moreover, the Potency in test [3] is 23.5 µM (active); in test [10], 26.4 µM (active).

On to `CCOc1cc(N2CCC(O)CC2)ccc1Nc1ncc2c(n1)N(C)c1ccccc1C(=O)N2C`, for which the Potency in test [2] is 132 nM (active); in [3], 0.0047 µM (active); in test [10] it was 0.332 µM (active); in test [14], 0.0544 µM (active); in test [4], 0.833 µM (active); in [16], 0.118 µM (active). Besides, the Potency in test [6] was 4.29 µM (active); in test [7], 93.5 nM (active); in test [17] it was 0.0863 µM (active); in test [19], 0.148 µM (active); in [8] it was 3720 nM (active); in [15], 2.96 µM (active). In addition, the Potency in test [20] was 16.5 µM (active).

On to `COc1cc(Oc2ccnc3cc(OC)c(OC)cc23)ccc1NC(=O)NC(C)c1nccs1` (stereo not given), for which the Potency entry in [1], in [14], in test [5], in [11], in test [18] and in test [19] was “inactive” in each case. Further, in test [13], the Potency entry was “inactive”.

Take `O=c1[nH]c(-c2ccc(C(F)(F)F)cc2)nc2c1CSCC2`: the Potency result in [2], in [5], in [7], in test [18] and in [13] was “inactive” throughout. Besides, the figures for the Potency in test [3] and in test [10] were 14.8 µM (active) and 13.2 µM (active), respectively.

Turning to `COc1ccc(-c2oc3cc(OC)ccc3c2C(=O)c2ccc(C#N)cc2)cc1`, the Potency in test [2] is 1180 nM (active); in test [3], 0.0935 µM (active); in test [10] it was 4.18 µM (active); in test [14], 0.685 µM (active); in test [4], 7.43 µM (active); in test [6] it was 24.1 µM (active). The Potency in test [7] was 833 nM (active); in [17], 1.09 µM (active); in [12] it was 968 nM (active). Further, the Potency entry in test [5], in test [18], in [13] and in [9] was “inactive” throughout.

As for `Cc1ccc(-n2nc(C(C)(C)C)cc2NC(=O)Nc2ccc(OCCN3CCOCC3)c3ccccc23)cc1`, the Potency result in [2], in test [14], in [4], in test [5], in test [16] and in test [7] was “inactive” in each case. Besides, the Potency entry in test [18], in test [13], in test [9] and in test [15] was “inactive” in each case. Moreover, the Potency in [3] was 4.69 µM (active); in test [10], 0.662 µM (active); in test [6], 0.541 µM (active); in test [19], 26.4 µM (active).

As for `CCOc1ccn(-c2ccc(F)cc2)c(=O)c1C(=O)Nc1ccc(Oc2ccnc(N)c2Cl)c(F)c1`, the Potency was 59 nM (active) in test [2]; 18.7 µM (active) in test [3]; 13.2 µM (active) in test [10]; 16.6 µM (active) in [16]; 7430 nM (active) in test [7]. For the same compound, the Potency entry in test [5], in [19] and in test [9] was “inactive” each time.

For `c1ccc(-c2nn3c(c2-c2ccnc4cc(OCCN5CCOCC5)ccc24)CCC3)nc1`, the Potency entry in test [1], in test [10], in test [5], in test [6], in test [17] and in [18] was “inactive” throughout. The Potency result in test [19], in test [8], in test [13], in test [9] and in [15] was “inactive” each time.

In the case of `CN(C(=O)c1ccc(F)cc1C(F)(F)F)C1CCN(c2nnc(-c3ccnn3C)c3ccccc23)CC1`, the Potency entry in test [2], in test [14], in [4], in test [5], in test [7] and in test [18] was “inactive” each time. Further, in test [13], the Potency result is “inactive”. Besides, the Potency in [3] was 11.8 µM (active); in [10], 0.332 µM (active); in test [11], 4.18 µM (active); in [17] it was 21.7 µM (active).

As for `COc1cc2nccc(Oc3ccc(NC(=O)NC4CC4)c(Cl)c3)c2cc1C(N)=O`, the Potency in test [2] is 526 nM (active); in test [3], 0.469 µM (active); in [10] it was 0.935 µM (active); in test [14] it was 1.37 µM (active); in [4], 0.0935 µM (active); in test [6], 1.52 µM (active). Further, the Potency in test [11] is 2.96 µM (active); in [7], 372 nM (active); in test [17] it was 6.85 µM (active); in test [18], 5.26 µM (active); in [19] it was 14.8 µM (active); in test [15] it was 5.9 µM (active). In addition, the Potency result in [5] and in [9] was “inactive” in each case.
